# PubChem BioAssay AID2023 (NMMLSC, 2009)
# In all, about 320,000 compounds went through this assay and about 1,100 (0.34%) were called active. The sample holds actives, similar compounds and a random draw of the others, so the mix is not that of the screen. Unmarked numbers belong to inactive results.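 The calls were made as follows: active = GFP response vs DMSO above a set limit, about the screen mean plus 3 SD (cut at about 150% in these data); inconclusive = under 70 cell events counted for the yeast strain; inactive = the rest.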
# Experiment: TOR pathway LAP4-GFP level changes – S. cerevisiae, multiplex flow cytometry, MLPCN library, primary screen (AID 2023)
# Settings: 3 h, at 10 µM, hits give high values
row,Compound,GFP response vs DMSO
1,O=C1NC(=O)N(Cc2ccco2)C(=O)/C1=C\c1ccc(-c2ccc(F)cc2)o1,182% (active)
2,COc1ccc(C2N3CC(C)(C)CN23)cc1 (stereo not given),95% [median GFP as percent of DMSO wells]
3,O=C(Cc1ccccc1)N1CCN(C2CCCCCC2)CC1,95.7%
4,CNCC[C@H](Oc1ccc(C(F)(F)F)cc1)c1ccccc1,106%
5,O=C1NC(=O)N(CCc2ccc(F)cc2)C(=O)/C1=C/C=C/c1ccccc1,111%
6,NCCc1c[nH]c2ccc(O)cc12,307% [may fluoresce violet] (active)
7,Cc1cccc2c(CCN)c[nH]c12,105%
8,CC1CCC(N(C)C2CCN(C)CC2)CC1 (stereo not given),94.4%
9,COc1ccc(CN2C(=O)NC(=O)/C(=C\c3ccc(OC)c(OC)c3OC)C2=O)cc1,109%
10,Cc1ccc(S(=O)(=O)N(C)c2ccc(C(=O)NCC3(N(C)C)CCCCC3)cc2)cc1,91.7%
11,O=C1NC(=O)N(Cc2ccco2)C(=O)/C1=C\c1cccn1CCOc1ccccc1,111%
12,CN(C)C(=O)NC(O)C(Cl)(Cl)Cl (stereo not given),108%
13,COc1cccc(N2C(=O)NC(=O)/C(=C\c3cn(C)c4ccccc34)C2=O)c1,104%
14,C/C(CCc1c[nH]c2ccccc12)=N\O,102%
15,COc1ccc(N2C(=O)/C(=C/c3ccco3)C(=O)NC2=S)cc1,170% (active)
